Consider 10 compounds from PubChem BioAssay (NCATS).

Inconclusive results are not listed. The source made the active and inactive calls. Unless noted, calls come from the whole dose curve; as a rule, active = well fitted curve in the direction sought with a large enough effect; inconclusive = small, poorly fitted or top-dose-only effect, or another doubt; inactive = no such curve, though single readings can be large; an effect the other way counts as inactive or inconclusive.

A short description of assay [1]: qHTS Assay for Lipid Storage Modulators (AID 1519; calls by dose curve; for activity change, negative = inhibition: % is set by controls: 0 for no effect and ±100 for the full control effect). The following applies: Drosophila S3 cells, BODIPY lipid droplet/cell ratio, laser cytometry, cells loaded with oleic acid; for activity change, negative = inhibition: at 57.5 µM (top of the series). The procedure, abridged: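 Cells seeded at 5,000 per well were treated with compounds over a concentration series and loaded with oleic acid (400 uM, as added). Lipid droplet fluorescence (488 nm excitation, 500-530 nm channel) was read by laser-scanning cytometry and normalized to 20 uM Triacsin C.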
A general note: In qHTS, concentration-response curves come from the screen itself.

The target in assay [2] is DNA repair nuclease/redox regulator APEX1 (Homo sapiens) (UniProt P27695). Put plainly: qHTS Validation Assay for Inhibitors of the Human Apurinic/apyrimidinic Endonuclease 1 (APE1) (AID 1705; note: potency is the fitted concentration of half-maximal effect;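 for activity change, negative = inhibition: TAMRA fluorescence gain over two minutes as APE1 cuts a quenched THF abasic duplex; % is set by controls: 0 for no effect and ±100 for the full control effect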). The conditions noted are these: purified APE1 endonuclease activity, fluorescence, titration; series mostly up to 57.1 µM. The procedure, abridged:
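Endonuclease activity of human APE1 is followed as dequenching when the enzyme incises a tetrahydrofuran abasic site in a short duplex labelled 5'-TAMRA/3'-BHQ-2 (50 nM final), after 15 min enzyme–compound preincubation at room temperature.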

Assay [3] in a line: Counterscreen for APE1 Inhibitors: Fluorescent Dye Displacement Validation Assay (AID 1707).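 Note: plate controls were ThO with dsDNA and no compound for no effect and ThO without dsDNA for full effect.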 The conditions noted are these: fluorescent dye displacement from DNA; series mostly up to 57.1 µM. The procedure, abridged:
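Counterscreen flags promiscuous DNA binders: compounds displacing ThO from duplex DNA (abasic THF site, 50 nM) reduce 540 nm emission (480 nm excitation). ThO 250 nM final; Tris-HCl pH 7.5 with NaCl, MgCl2 and Tween-20.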

Assay [4] deals with Endonuclease 4 (Escherichia coli (strain K12)) (UniProt P0A6C1). The assay is described as follows: Counterscreen for APE1 Inhibitors: qHTS Validation Assay for Inhibitors of Endonuclease IV (AID 1708). Note: % is set by controls: 0 for no effect and ±100 for the full control effect. The following applies: E. coli endonuclease IV, DNA cleavage fluorescence; series mostly up to 57.1 µM. A digest of the protocol: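 Incision of a double-stranded 50 nM TAMRA/BHQ-2 abasic substrate was followed kinetically (525/598 nm, reads every 60 s) after 15 min enzyme–compound preincubation with 2 nM EndoIV in pH 7.5 Tris buffer with MgCl2, DTT and Tween-20; concentration-response format.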
On the technique in general: A counterscreen serves to expose hits that act by an unwanted route or on another target.

Assay [5] is described as follows: qHTS for differential inhibitors of proliferation of Plasmodium falciparum line 7G8 (AID 1815).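 For activity change, negative = inhibition: plate controls were vehicle wells for no effect and reference inhibitor wells for full effect.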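 Note: parasite growth measured after three days of incubation.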 Note: potency is the fitted concentration of half-maximal effect. The conditions noted are these: Plasmodium falciparum 7G8 proliferation inhibition; series mostly up to 28.7 µM.
Assay [6] can be described thus: qHTS for differential inhibitors of proliferation of Plasmodium falciparum line GB4 (AID 1816).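 For activity change, negative = inhibition: 0% = vehicle DMSO and -100% = reference inhibitor.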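 Note: parasite growth measured after 72 h incubation.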 Note: potency is the fitted concentration of half-maximal effect. The conditions noted are these: Potency: Plasmodium falciparum GB4 proliferation inhibition; series mostly up to 28.7 µM.
The nature of assay [7]: qHTS for differential inhibitors of proliferation of Plasmodium falciparum line Dd2 (AID 1882).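 For activity change, negative = inhibition: plate controls were DMSO vehicle for no effect and 0.29 µM artemisinin for full effect.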 Note: nearly all actives have a fitted effect of over 65% in size. Note: potency is the fitted concentration of half-maximal effect. The following applies: Potency: Plasmodium falciparum Dd2 proliferation inhibition; series mostly up to 28.7 µM. A digest of the protocol: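 SYBR Green DNA fluorescence (ex 485, em 535 nm) after overnight lysis quantifies parasite growth; compound exposure lasted 72 h at 37 C on infected red cells at 2.5% hematocrit, 0.3% parasitemia (final). Artemisinin 0.29 uM and vehicle wells define normalization.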

The nature of assay [8]: qHTS for differential inhibitors of proliferation of Plasmodium falciparum line W2 (AID 1883).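 Note: potency is the fitted concentration of half-maximal effect; parasites grown with compound for 72 h before lysis and staining.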 The conditions noted are these: Potency: Plasmodium falciparum W2 proliferation inhibition; series mostly up to 28.7 µM.
Assay [9] in a line: qHTS for differential inhibitors of proliferation of Plasmodium falciparum line 3D7 (AID 1876). Note: potency is the fitted concentration of half-maximal effect. The following applies: P. falciparum 3D7 proliferation inhibition; series mostly up to 28.7 µM.
A short description of assay [10]: qHTS for differential inhibitors of proliferation of Plasmodium falciparum line D10 (AID 1877).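 For activity change, negative = inhibition: plate controls were vehicle wells for no effect and reference inhibitor wells for full effect.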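 Note: parasites grown with compound for 72 h before DNA staining.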 Note: potency is the fitted concentration of half-maximal effect. The following applies: series mostly up to 28.7 µM.
Where [11] appears, read: measured here: cell count channel max response.
Where [12] appears, read: measured here: lipid channel max response.

Chain of DNA repair nuclease/redox regulator APEX1 (Homo sapiens) (P27695 whole entry, looked up): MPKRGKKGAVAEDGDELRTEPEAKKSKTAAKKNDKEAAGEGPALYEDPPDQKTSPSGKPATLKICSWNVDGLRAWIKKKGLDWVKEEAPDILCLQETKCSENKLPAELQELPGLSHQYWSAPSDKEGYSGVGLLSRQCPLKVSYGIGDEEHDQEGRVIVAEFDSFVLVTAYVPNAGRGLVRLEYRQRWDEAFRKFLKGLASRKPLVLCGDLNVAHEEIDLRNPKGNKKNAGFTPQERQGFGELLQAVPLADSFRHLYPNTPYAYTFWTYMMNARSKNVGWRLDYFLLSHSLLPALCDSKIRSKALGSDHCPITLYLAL

Take `COC(=O)N1CCN(C(=O)Cc2ccc(Cl)c(Cl)c2)C(CN2CCCC2)C1` (stereo not drawn): in assay [1], the activity change, negative = inhibition is 0.712% (inactive). The figures for the max response in assay [1] (setting [11]) and in assay [1] (setting [12]) were 7.98% and 7.35%, respectively. The Potency entry in assay [2], in assay [3] and in [4] was “inactive” throughout. The Potency in assay [5] was 12.6 µM (active); in assay [6], 10 µM (active); in [7] it was 7.94 µM (active); in assay [8], 2.82 µM (active).

As for `CN(C(=O)Cc1ccc(Cl)c(Cl)c1)C(CN1CCCC1)c1cccc(OCC(=O)O)c1` (stereo not drawn), in assay [1], the activity change, negative = inhibition is 2.91% (inactive). In addition, the max response in assay [1] (setting [11]) was determined as 8.86%; in assay [1] (setting [12]), 13%. Also, the Potency result in assay [2], in assay [3], in assay [4], in [9] and in assay [7] was “inactive” in each case. In [8], the Potency is 14.1 µM (active).

As for `NCC(O)c1cc(O)c(O)cc1F` (stereo not drawn), the activity change, negative = inhibition in [1] is -0.0544% (inactive). Moreover, the results for the max response in assay [1] (setting [11]) and in [1] (setting [12]) were -35.5% and -39.7%, respectively. Besides, the Potency in [2] was 35.5 µM (active). In addition, the Potency result in [3], in assay [4], in assay [6], in [9], in assay [10] and in assay [7] was “inactive” each time.

With `NC(=O)c1ccc(OCC(O)CN2CC=C(c3ccc(F)cc3)CC2)cc1` (stereo not drawn), the activity change, negative = inhibition in assay [1] is -3.69% (inactive). The max response was -43.3% in assay [1] (setting [11]) and -42.5% in assay [1] (setting [12]). Besides, the Potency entry in assay [2], in assay [3] and in assay [4] was “inactive” in each case. The figures for the Potency in [6], in assay [9] and in [8] were 10 µM (active), 11.2 µM (active) and 7.94 µM (active), respectively.

`CCCN(CCC)CCc1ccc(O)c(O)c1`: in assay [1], the activity change, negative = inhibition was -0.321% (inactive). The figures for the max response in assay [1] (setting [11]) and in assay [1] (setting [12]) were -7.51% and -5.97%, respectively. For the same compound, the Potency entry in assay [2], in assay [3] and in [4] was “inactive” in each case. The Potency is 12.6 µM (active) in assay [5], 10 µM (active) in assay [6], 14.1 µM (active) in assay [10] and 10 µM (active) in [8].

Take `c1ccc2c(N3CCNCC3)cccc2c1`: the activity change, negative = inhibition in assay [1] is -1.92% (inactive). Moreover, the results for the max response in assay [1] (setting [11]) and in assay [1] (setting [12]) were 39.8% and 34.6%, respectively. Besides, the Potency entry in assay [2] and in assay [4] was “inactive” each time. The Potency is 12.6 µM (active) in assay [5]; 12.6 µM (active) in assay [6]; 10 µM (active) in assay [10]; 11.2 µM (active) in assay [7]; 7.94 µM (active) in [8].

`C[N+](C)(C)CC#CCOC(=O)Nc1cccc(Cl)c1`: the activity change, negative = inhibition in assay [1] is -0.494% (inactive). Also, the max response in assay [1] (setting [11]) is -7.08%; in [1] (setting [12]), -8.94%. Moreover, the Potency entry in [2], in assay [3] and in [7] was “inactive” each time. The Potency in [9] was 12.6 µM (active); in [10] it was 11.2 µM (active); in assay [8], 12.6 µM (active).

`C[N+]1(C)CCN(c2ccccc2)CC1`: in [1], the activity change, negative = inhibition was 1.07% (inactive). The values for the max response in assay [1] (setting [11]) and in assay [1] (setting [12]) were -21.1% and -16.2%, respectively. In addition, the Potency entry in assay [2], in [4], in [5], in assay [6], in [10] and in [7] was “inactive” in each case.

Consider `CC(C)NP(=O)(NC(C)C)OP(=O)(NC(C)C)NC(C)C`, for which the activity change, negative = inhibition in assay [1] is 2% (inactive). Further, the max response in assay [1] (setting [11]) is -5.61%; in assay [1] (setting [12]) it was -4.03%. Moreover, the Potency entry in assay [2], in assay [3], in assay [4] and in [7] was “inactive” throughout. In addition, the Potency in assay [8] is 11.2 µM (active).

Turning to `COc1ccc2[nH]c3c(c2c1)CCNC3`, the activity change, negative = inhibition in [1] was -0.655% (inactive). For the same compound, the max response in assay [1] (setting [11]) is -42.9%; in assay [1] (setting [12]), -46.2%. For the same compound, the Potency entry in [2], in [4], in assay [5], in [9], in [10] and in assay [7] was “inactive” throughout.
